This is an account of results in PMC4552634, “A New Set of Chemical Starting Points with Plasmodium falciparum Transmission-Blocking Potential for Antimalarial Drug Discovery” (PLoS ONE, 2015).

Out of some 13,000 compounds screened, about 3,200 (25%) showed an effect of 50% or more. This is one part of the list.

The subject of the test is P. falciparum stage V gametocytes. On the set-up: BacTiter-Glo ATP luminescence viability of purified stage V gametocytes in 384-well plates, per cent inhibition versus DMSO. The conditions noted are these: 48 h, 5 µM; inhibitor.
Consider `Cc1ncccc1C(=O)Nc1ccc(-c2cccc(-c3nc4c(C)cccc4[nH]3)c2)cc1` [TCMDC-136862], for which the “% Inhibition” value is on record as -37.31%. Under `COc1ccc(C2C(C(=O)Nc3cc(C)ccc3OC)c3ccccc3C(=O)N2C)cc1` (stereo not drawn) [TCMDC-123595] stands 25.42%; under `Cc1cc2nc(-c3ccc(/C=C/C(=O)NC4CCCCC4)cc3)[nH]c2cc1C` [TCMDC-140435], -5.542%. Under `CCCC(C)NC(=O)c1cnn(-c2ccc(C(C)(C)C)cc2)c1OCc1ccc(Br)cc1` (stereo not drawn) [TCMDC-139598] stands 11.83%. Under `O=C(NC(=O)c1ccccc1O)c1ccccc1O` [TCMDC-125868] stands 4.896%; under `Cc1cccc(C(=O)Nc2ccnc(N3CCC(N(C)Cc4ccccc4)CC3)c2)c1` [TCMDC-135001], -20.99%.

Turning to `COc1ccc(C2CC(c3cccs3)=NN2C(=O)COc2cccc3c2CCCC3O)cc1OC` (stereo not drawn) [TCMDC-125033], the “% Inhibition” value is 11.22%. Under `CC(C)C[C@H](NC(=O)c1ccc(OCCN2CCOCC2)cc1)C(=O)N[C@H](/C=N/N1CCNC1=O)CCc1ccccc1` [TCMDC-136156] stands 19.17%. Under `Cc1[nH]c(C)c(-c2ccc(-c3cccc(Cl)c3)nc2)c(=O)c1Cl` [TCMDC-136300] stands 76.37%. For `Cc1ccccc1NC(=O)NC1CCN(CCCCCNC(=O)/C=C/c2ccc(Cl)c(Cl)c2)CC1` [TCMDC-135701] the value was -65.25%. For `CCCc1cc(OC)c(CC2c3cccc(O)c3CCN2C)cc1OC` (stereo not drawn) [TCMDC-137435], the “% Inhibition” value is on record as 12.33%. For `Cc1cc(Nc2nc(Nc3cccc(Cl)c3)nc3ccccc23)n[nH]1` [TCMDC-134695] the value was 12.71%; for `CNCCCCCCOc1ccc(CC(C)NCC(O)c2cccc(C(F)(F)F)c2)cc1` (stereo not drawn) [TCMDC-131523], 111.6%. Under `CCOC(=O)c1ccc(NC(=O)Nc2cccc(-c3ccc(-c4nc5ccc(F)cc5[nH]4)cc3)c2)cc1` [TCMDC-133267] stands -0.2568%; under `COCCNCc1cccc(-c2ccc(CN(C(=O)NC3CCCCC3)C3CCN(Cc4ccccc4)CC3)cc2)c1` [TCMDC-140636], 84.07%. Under `COc1ccc(N2C(=O)c3c(c4ccccc4n3C)C2c2ccccc2O)cc1` (stereo not drawn) [TCMDC-124403] stands -39.6%; under `COc1cc2nc(SCC(C)C)n(CCCn3ccnc3)c(=N)c2cc1OC` [TCMDC-125667], 47.91%; under `O=C(N[C@@H](CC1CCCCC1)C(=O)NCc1cccc(C(F)(F)F)c1)c1ccc(O)c(-c2ccc(Cl)c(Cl)c2)c1` [TCMDC-140836], 10.47%.

As for `CC(=O)Nc1ccc(OCCCCCOc2ccc(NC(C)=O)cc2Cl)c(Cl)c1` [TCMDC-137222], the “% Inhibition” value amounted to -37.52%. For `CCN(CC)CCN(CCCc1ccc(-c2ccc(C(F)(F)F)cc2)cc1)C(=O)Cn1c(CCc2cccc(F)c2F)nc(=O)c2ccccc21` [TCMDC-141253] the value was 67.3%.

With `O=C1C(=Cc2cc(Cc3ccccc3)ccc2O)SC(=S)N1Cc1ccccc1` [TCMDC-124107], the “% Inhibition” value is listed as 17.72%. On to `C=CCc1cccc(C)c1OCCCON1C(N)=NC(N)=NC1(C)C` [TCMDC-131307], for which the “% Inhibition” value turned out to be 8.677%. `CCOC(=O)c1c(C)n(-c2ccc(Cl)cc2)c2ccc(OC(=O)C=Cc3ccccc3)cc12` [TCMDC-125715]: the “% Inhibition” value was -42.41%. Consider `Cc1cccc(Cn2nc(-c3ccccc3)c(N3CCCCC3)cc2=O)c1` [TCMDC-125526], for which the “% Inhibition” value turned out to be -20.8%. Under `O=C(NCCN1CCCC1)c1cccc(-c2ccc(-c3nc4ccccc4[nH]3)s2)c1` [TCMDC-132319] stands -6.335%. `COc1ccc2nccc(NC(=O)C3(O)CCC(NCc4ncc5c(c4Cl)OCCO5)CC3)c2n1` (stereo not drawn) [TCMDC-141562]: the “% Inhibition” value was 2.096%. In the case of `COc1ccccc1CNC(=O)c1cc(OC)c(OC)cc1NC(=O)c1cccs1` [TCMDC-125022], the “% Inhibition” value is 22.04%.

In the case of `COc1ccc(NC(=O)c2cc(NC(=O)C3(N)CC3)c(=O)n(Cc3ccc(C(N)=O)cc3)c2)cc1` [TCMDC-136554], the “% Inhibition” value was 19.66%. For `O=C(NCc1ccc(Cl)cc1)c1ccc(CN2CCCN(Cc3cccc(O)c3)CC2)cc1` [TCMDC-136442] the value was 2.881%; for `CN1CCCN(Cc2cccc(-c3cccc(NC(=O)c4cccc(Cl)c4)c3)c2)CC1` [TCMDC-132657], -0.3892%; for `Oc1ccc(CN2Cc3ccccc3OC3(CCN(Cc4c[nH]c5cnccc45)CC3)C2)cc1` [TCMDC-133377], 0.4377%. For `O=C(N[C@H]1CCN(CCc2ccc(O[C@H]3CCNC3)c(F)c2)C1)c1ccc(Cl)c(Cl)c1` [TCMDC-141067] the value was 56.15%; for `Cc1cc(-c2ccc(CNCc3ccsc3)cc2)ccc1S(=O)(=O)NCCN1CCCC1` [TCMDC-132292], 94.64%; for `c1ccc2ncc(CNCCCCCCCCNCc3cnc4ccccc4c3)cc2c1` [TCMDC-137744], 97.27%. For `CN1CCN(CCCNCc2cccc(-c3ccc(CNCCc4ccccc4)cc3)c2)CC1` [TCMDC-140643] the value was 103.5%.

On to `CCNc1cc(C(=O)N[C@@H](Cc2ccccc2Cl)[C@H](O)CNC2CCCCC2)cc(N2CCCCS2(=O)=O)c1` [TCMDC-135223], for which the “% Inhibition” value amounted to 16.84%.

`CN1CCN(c2cc3c(cc2Br)CCN3C(=O)Nc2ccc(-c3cnc4ccccc4c3)cc2)CC1` [TCMDC-139280]: the “% Inhibition” value was 14.3%.

As to `O=C(/C=C/c1ccc(Cl)c(Cl)c1)NC1CCC(CN2CCC(c3c[nH]c4ccccc34)CC2)CC1` (stereo not drawn) [TCMDC-139447], the “% Inhibition” value turned out to be 56.58%. As to `Cc1c(CNCCCNc2cc(=O)c3ccccc3[nH]2)sc(-c2ccco2)c1Br` [TCMDC-141065], the “% Inhibition” value is recorded as -27.75%. For `CCOC(=O)CN(c1ccc(Br)cc1OCCOc1cc(Br)ccc1N(CC(=O)OCC)C(C)C(=O)OCC)C(C)C(=O)OCC` (stereo not drawn) [TCMDC-132003] the value was 102%. Under `CCCC(C)NC[C@@H](O)[C@H](Cc1ccccc1)NC(=O)c1cc(NCC)cc(N2CCCCS2(=O)=O)c1` (stereo partly drawn) [TCMDC-135226] stands 61.06%; under `COc1ccc(CN2CCN(C(=O)c3cccs3)CC2)c(O)c1` [TCMDC-139298], 16.42%. As for `O=C(/C=C/c1ccc(Cl)c(Cl)c1)NCCCCCN1CCC(NC(=O)NC2CCCCC2)CC1` [TCMDC-135700], the “% Inhibition” value is listed as -41.72%. For `COc1ccccc1NC(=O)Nc1cccc(-c2ccc(-c3nc4ccc(C(F)(F)F)cc4[nH]3)cc2)c1` [TCMDC-133203] the value was -14.42%; for `CC(C)c1ncc(-c2ccncc2)c(C2CCC(CNC(=O)c3ccncc3)CC2)n1` (stereo not drawn) [TCMDC-124824], 1.29%.
